Manual score data for 106 compounds are collected here from PubChem BioAssay AID623868 (Vanderbilt High Throughput Screening Facility, 2012).

The campaign covered roughly 2,100 compounds. About 760 (36%) were called active. A selection follows. Values without a mark were called inactive.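 How the source made its calls: active means thallium-flux fluorescence traces judged by eye to show enhanced or reduced glutamate response, manual score 1 or -1, so both directions (some results past the limit were not filed as active); inactive means the rest, including fluorescent or raised-baseline compounds.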

This assay in a line: thallium influx changes without GIRK channels – cell-based, HEK-293 rmGlu8, no GIRK, thallium flux, counter-screen for GIRK activator project, confirmation (AID 623868).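 Further: extra codes mark interference with 3 for fluorescent and 4 for baseline rise.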 The following applies: thallium flux fluorescence, at 10 µM, actives lie on both sides, codes: 1 enhancer, -1 blocker, 0 none, thallium stimulus containing EC20 glutamate.
Consider `Cc1cc(C)n(CC(=O)O)n1`, for which the manual score was 0. Turning to `CC(=O)Nc1ccc(SCC(=O)c2cc(C)n(-c3ccccc3F)c2C)cc1`, the manual score was 0.5. Under `O=C(Nc1nc(-c2cc3ccccc3oc2=O)cs1)c1ccc(Br)o1` stands 0; under `O=C(NC(=S)N1CCN(Cc2ccc3c(c2)OCO3)CC1)c1ccc(Cl)cc1`, 1 (active). Take `Cc1nc(N2CCN(C(=O)COc3ccccc3)CC2)c2c(C)c(C)sc2n1`: the manual score is -1 (active).

As for `COc1ccc(C(=O)C2C(c3ccc(-c4ccccc4[N+](=O)[O-])o3)NC(=O)NC2(O)C(F)(F)F)cc1` (stereo unspecified), the manual score is 0.5. Consider `COC(=O)c1ccccc1NC(=S)NC(NC(=O)c1ccccc1[N+](=O)[O-])C(Cl)(Cl)Cl` (stereo unspecified), for which the manual score is 1 (active). The value for `O=C(Nc1ccncc1)c1ccc2c(c1)C(=O)N(C1CCCCC1)C2=O` was 0; that for `CC(=O)Oc1ccc(N(C(C)=O)S(=O)(=O)c2cccs2)c2ccccc12` was 0; that for `CC(C)(C)NC(=O)C(c1ccncc1)N(C(=O)c1csnn1)c1ccccc1` (stereo unspecified) was 0. In the case of `CCCCN(C)C1=Nc2cccc3cccc1c23`, the manual score is 0. Under `O=C(Nc1nnc(-c2ccc(Cl)cc2)o1)c1ccc(N2C(=O)CCC2=O)cc1` stands 1 (active); under `CCc1ccc2c(c1)C1(NN=C(c3ccc(C)cc3)S1)C(=O)N2` (stereo unspecified), 0; under `CC(=O)Nc1ccc(NC(=O)CSc2nccn2Cc2ccccc2)cc1`, 0. Under `CC1=NN(C(N)=S)C(=O)C1N=Nc1ccc(C)cc1C` (stereo unspecified) stands 1 (active). As for `O=C1CN(C(=O)CSc2nc3cc(Cl)ccc3c(=O)n2Cc2ccccc2)c2ccccc2N1`, the manual score is 1 (active). `Fc1ccc(/C=N/n2c(-c3cccs3)n[nH]c2=S)cc1`: the manual score was 1 (active).

In the case of `CC1CCN(C(C(=O)Nc2ccc3c(c2)OCO3)c2ccccc2)CC1` (stereo unspecified), the manual score was 0.

In the case of `CC1CC2=C(CC1/C=N/NC(N)=S)C(C)(C)CCC2` (stereo unspecified), the manual score is 0. Under `COc1ccc(-n2nnnc2SCC(=O)N2CCOCC2)cc1` stands 0; under `S=C(N/N=C/c1ccc(Cl)cc1)N1CCOCC1`, 1 (active). Under `CN(C)S(=O)(=O)c1ccc(C(=O)Nc2nnc(-c3ccc4c(c3)CCCC4)o2)cc1` stands 0. The value for `Cc1ccccc1OCC(=O)NNC(=S)NC(=O)c1ccco1` was 1 (active); that for `CCCCn1c(NC(=S)Nc2ccccc2)nc2ccccc21` was 1 (active); that for `CC1CCCC(NC(=O)Nc2cccs2)C1C` (stereo unspecified) was 0. As to `CCCCN(CCCC)c1nc2ccccc2nc1C(C#N)C(=O)NCCCOC` (stereo unspecified), the manual score is 3. The value for `CSc1ccccc1NC(=O)Nc1ccccc1` was 0; that for `O=C(CSc1nc(-c2ccc(F)cc2)cs1)N1CCOCC1` was 0; that for `Cc1sc2c(c1C)CN(C1CC(C)(C)NC(C)(C)C1)CN2C(=O)c1ccco1` was 0. The value for `O=C(NC(=S)N1CCN(c2ccc([N+](=O)[O-])cc2)CC1)c1ccc(F)cc1` was 1 (active); that for `CCn1c(=NC(=O)CSC(C)=O)sc2ccccc21` was 1 (active). Under `CS(=O)(=O)N(CC(=O)NCc1ccco1)c1ccc(Cl)c(C(F)(F)F)c1` stands 0.

Take `CCOC(=O)CC1=C(C(=O)OCC)C(c2cccs2)C(C#N)=C(N)O1` (stereo unspecified): the manual score is -0.5.

With `Cc1cc(N2C(=O)C(O)=C(C(=O)c3ccc(C)o3)C2c2cccs2)no1` (stereo unspecified), the manual score was -1 (active).

With `Fc1ccc(NC(=S)NN=C2CCCCCC2)cc1`, the manual score is 1 (active).

As to `Cc1[nH]n2c(=O)cc(C(C)(C)C)nc2c1-c1ccccc1`, the manual score was 1 (active). `Cc1c(C#N)c2ncn(CC#N)c(=O)c2n1-c1ccccc1`: the manual score was 0. Regarding `COc1ccc(OCC(=O)NC(=S)Nc2ccc(N3CCOCC3)c(Cl)c2)cc1`, the manual score was 0. Under `O=C(Nc1ccc2oc(-c3ccncc3)nc2c1)c1c(F)c(F)c(F)c(F)c1F` stands 0; under `COC(=O)c1ccccc1NC(=S)NC(=O)COc1ccccc1`, 1 (active). The value for `CCc1ccc(C2=NN(c3ccc(S(N)(=O)=O)cc3)C(c3ccc(F)cc3)C2)cc1` (stereo unspecified) was 0; that for `CCn1c(=S)[nH]c2nc3c(cc2c1=O)CCCC3` was 1 (active).

As for `CCC(=O)Oc1oc(-c2ccccc2)nc1C=Nc1ccccc1OC`, the manual score was -1 (active).

For the compound `CCOC(=O)N1CCC(NC(=O)c2cnn3c2NC(c2ccco2)CC3C(F)(F)F)CC1` (stereo unspecified), the manual score is 0.

In the case of `CCOC(=O)c1c(NC(=S)Nc2ccccc2)sc2c1CCCCC2`, the manual score is 1 (active). Under `Fc1ccc(NC(=S)N/N=C/c2cccc(Br)c2)c(F)c1` stands 1 (active). Under `CC1CCCN(Cc2cccc(Oc3ccccc3)c2)C1` (stereo unspecified) stands 0; under `COc1ccccc1/C=C/C=N\N1CCN(Cc2ccccc2Cl)CC1`, 0; under `COc1ccc(S(=O)(=O)N(CCc2ccccc2)CC(=O)O)cc1`, 0.

For `CCOC(=O)C1=C(NC(=S)NC(=O)c2ccccc2)c2ccccc2CC1(C)C`, the manual score is 0.

Regarding `CCCOc1cccc(OCCSc2nc(C)cc(=O)[nH]2)c1`, the manual score is 0.

Regarding `CCC(C)n1c(=S)[nH]c2c(sc3ccc([N+](=O)[O-])cc32)c1=O` (stereo unspecified), the manual score was 1 (active). Consider `COc1ccccc1OCC(=O)Nc1sc2c(c1C(=O)NCC1CCCO1)CCC2` (stereo unspecified), for which the manual score is 0. Take `COc1cccc(C(=O)NCc2cn3ccsc3n2)c1`: the manual score is 0. On to `O=C(CSc1nnnn1-c1cccc2c1CCCC2)NC1CCCC1`, for which the manual score is 0. With `CCOc1cc(C2NN=C(c3ccc(C)cc3)S2)ccc1O` (stereo unspecified), the manual score is 1 (active). `COc1ccc(-c2cc(C(F)(F)F)c3c(n2)sc2c(O)cc(=O)[nH]c23)c(OC)c1`: the manual score was 0.

For `C/C(=N\NC(=O)c1ccc(Cl)cc1)c1ccc(Br)s1`, the manual score was 1 (active). `C=C(C)C1CC=C(C)/C(=N/NC(=O)c2ccc(NC(=O)CCC)cc2)C1` (stereo unspecified): the manual score is 0. The value for `O=c1c(O)c(-c2cccs2)oc2ccccc12` was 3; that for `CC(C)C(=O)Nc1nnn(C)n1` was 0.

Consider `CCNC(=S)NNC(=O)c1cccn(Cc2ccc(Cl)cc2)c1=O`, for which the manual score is 0. Take `CCOC(=O)C1CCCN(c2ncnc3c2oc2ccccc23)C1` (stereo unspecified): the manual score was 0. Under `CCOC(=O)C1=C(c2ccccc2)NC(SC)=C(C#N)C1c1ccco1` (stereo unspecified) stands 0; under `Cn1c(=O)c2c(nc(-n3ccnc3)n2Cc2ccccc2)n(C)c1=O`, 0; under `Cc1ccc(NC2=NC(=S)N(CC#N)C23CCCCC3)cc1`, 1 (active). The value for `CC(Nc1ccc(Br)cn1)c1cc(Cl)ccc1O` (stereo unspecified) was 0. The value for `O=C(Nc1ccc(Cl)cc1)NC1CCCCC1Cc1ccco1` (stereo unspecified) was 0; that for `Cc1[nH]n(-c2cccc3ccccc23)c(=O)c1/C=N/c1sc2c(c1C#N)CCC2` was 1 (active). For `O=C1CC(N2CCN(c3nc4ccccc4s3)CC2)C(=O)N1c1ccc(F)cc1` (stereo unspecified), the manual score was 0.

With `NS(=O)(=O)c1ccc(CCNC2CC(=O)N(Cc3ccccc3)C2=O)cc1` (stereo unspecified), the manual score was 0. Under `CCCn1cc(NC(=O)c2cc(-c3ccccc3)on2)cn1` stands 1 (active); under `COC(=O)CSC1=NS(=O)(=O)c2ccccc21`, 0; under `CCCn1c(SC(C(=O)Nc2cc(C)ccc2OC)c2ccccc2)nc2ccccc2c1=O` (stereo unspecified), 1 (active). The value for `COc1cc(C(=O)NC2CC3CCCC(C2)N3CC(=O)Nc2ccccc2)cc(OC)c1OC` (stereo unspecified) was -1 (active). The value for `CC(=O)c1ccc(N2CCCC2)c(F)c1` was 0. As to `C=CCNC(=O)C1CC(=O)N(c2ccc(OCC(=O)Nc3ccccc3)cc2)C1` (stereo unspecified), the manual score is 0.

In the case of `CN=C1SC(C(=O)O)CC(=O)N1C` (stereo unspecified), the manual score is 0.

In the case of `C/C(CC(C)(C)C1CCCCC1)=N\NC(N)=S`, the manual score was 0.

Consider `CCn1c(SCc2nc(-c3ccccc3)no2)nc2ccccc21`, for which the manual score was 0. The value for `CC(C)(C)CC(C)(C)NCC(O)COc1c(F)cc(Br)cc1F` (stereo unspecified) was 4; that for `Cc1[nH]n(-c2ccc(F)cc2)c(=O)c1/C=N/c1sc2c(c1C#N)CCCC2` was 3; that for `COc1ccc(/C=C2\N=C(SC)NC2=O)cc1` was 1 (active). The value for `NS(=O)(=O)c1ccc(NC(=O)C2COc3ccccc3O2)cc1` (stereo unspecified) was 0. The value for `O=C(NC(=S)NCc1ccccc1)c1ccccc1F` was 1 (active).

On to `CCCCCCCC1CC(CSc2ncn[nH]2)OC1=O` (stereo unspecified), for which the manual score was 0. For the compound `O=C1NC(=O)/C(=C\c2ccccc2Oc2ccc(F)c(F)c2)S1`, the manual score is 0. The value for `COc1cccc(N2CCN(c3c4c(nc5ncnn35)CCC4)CC2)c1` was 0. The value for `CC1=NCCN1S(=O)(=O)c1cc(Cl)ccc1Cl` was 0; that for `Cc1cccc(C(=O)NC(=S)NNC(=O)c2cccs2)c1` was 1 (active). With `CCNC(=S)N/N=C1\C(=O)c2cccc3cccc1c23`, the manual score was 1 (active). Under `CCOc1ccccc1C(=O)N1c2ccccc2Sc2ccccc21` stands 0; under `CCCn1nc2cc(C(=O)NCCc3ccc(C)cc3)ccc2c1OCC`, 0.

`COC(=O)c1ccc(NC(=S)NC(=O)c2c(Cl)cnn2C)cc1`: the manual score was 1 (active). Under `CN(C)CCNc1ncnc2c1cnn2-c1ccc(Cl)cc1` stands 0; under `O=C(COC(=O)C1CC(=O)N(Cc2ccccc2)C1)Nc1ccc2c(c1)OCO2` (stereo unspecified), 0; under `O=C(NC(=S)N1CCc2ccccc21)c1ccccc1`, 1 (active). As for `Fc1cccc2sc(Nc3nc4cc5c(cc4s3)OCO5)nc12`, the manual score was 0. With `O=C(NC(=S)Nc1ccc(Cl)cn1)c1cccs1`, the manual score is 1 (active). The value for `C=CCn1c(=S)[nH]c2ccc(Br)cc2c1=O` was 1 (active); that for `Cc1cc([N+](=O)[O-])ccc1NC(=S)NC(=O)Cc1ccccc1` was 1 (active). As to `O=C(COc1c(Br)cc(Br)c2cccnc12)N1CCc2ccccc2C1`, the manual score is 1 (active). The value for `N#CCN1C(=S)N=C(Nc2cccc(Cl)c2)C12CCCCC2` was 0; that for `O=C(CSc1nc2ccccc2n1CCc1ccccc1)N1CCOCC1` was 0.

Turning to `Cc1cc(C)n(-c2ccc(C(=O)OCC(=O)Nc3ccc(Cl)c(S(=O)(=O)N(C)C)c3)cc2)n1`, the manual score was 0. With `O=C(CSc1nc2ccc(Cl)cc2[nH]1)Nc1ccc2c(c1)CCC2`, the manual score is 0.
